Bioassay records (PubChem)
ssDAF12 agonist: S. stercoralis DAF-12 nuclear receptor activators, primary screen, cell-based, luminescence, HEK293, GRIP1 co-expression, lit1-tk-luc; 1% of 370,000 active; activation, % at 6.8 µM; HEK293 ssDAF-12/GRIP1 lit1-tk-luc reporter; % of 3 µM dafachronic acid response; Nuclear hormone receptor DAF-12 (Strongyloides stercoralis); AID 652126, 2013;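 active means activation above the mean over all tested compounds plus 3 SD, cut at about 0.9% in these data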;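 further: 0% = DMSO-only wells and 100% = 3 µM delta7-dafachronic acid wells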
hgDAF12 agonist: H. glycines DAF-12 receptor agonists, primary screen, cell-based, luminescence, HEK293, GAL4 fusion, UAS-luciferase. HEK293 GAL4-hgDAF12 UAS-luciferase reporter, agonist luminescence; normalized to butyrate control. 1.8% of 370,000 active. activation, % at 6.8 µM. Nuclear hormone receptor DAF-12 (Heterodera glycines), GAL4 fusion;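 active means activation above a cutoff set at the mean of all screened compounds plus 3 SD, cut at about 10% in these data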;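 further: 0% = DMSO wells and 100% = sodium butyrate wells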
hcDAF-12 act: H. contortus DAF-12 nuclear receptor activators, primary screen, cell-based, luminescence, HEK293, lit1-tk-luc reporter; 1.4% of 370,000 active; HEK293 hcDAF-12 lit1-tk-luc reporter; 0% DMSO, 100% Δ7-dafachronic acid; activation, % at 6.8 µM;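 active means activation above the mean of all tested compounds plus 3 SD, cut at about 5.5% in these data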;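 further: 100% = response to 3 µM Δ7-dafachronic acid high control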
Wee1 degr inh: Wee1 degradation inhibitors, primary screen, cell-based, HeLa, Wee1K328M-luciferase, luminescence | AID 1321, 2008 | HeLa Luc-Wee1K328M stability; 100% = proteasome inhibitor MG132 effect | reporter increase, % at 5 µM | Wee1-like protein kinase (Homo sapiens), P30291 | 1.2% of 220,000 active;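 active means activation above the mean of all tested compounds plus 3 SD, set per screening run, cut at about 8.8% in these data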;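 further: cells exposed to compound for 20 h before luminescence read; 0% = DMSO alone and 100% = MG132 at 30 µM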
Target sequence (P30291 whole entry K328M): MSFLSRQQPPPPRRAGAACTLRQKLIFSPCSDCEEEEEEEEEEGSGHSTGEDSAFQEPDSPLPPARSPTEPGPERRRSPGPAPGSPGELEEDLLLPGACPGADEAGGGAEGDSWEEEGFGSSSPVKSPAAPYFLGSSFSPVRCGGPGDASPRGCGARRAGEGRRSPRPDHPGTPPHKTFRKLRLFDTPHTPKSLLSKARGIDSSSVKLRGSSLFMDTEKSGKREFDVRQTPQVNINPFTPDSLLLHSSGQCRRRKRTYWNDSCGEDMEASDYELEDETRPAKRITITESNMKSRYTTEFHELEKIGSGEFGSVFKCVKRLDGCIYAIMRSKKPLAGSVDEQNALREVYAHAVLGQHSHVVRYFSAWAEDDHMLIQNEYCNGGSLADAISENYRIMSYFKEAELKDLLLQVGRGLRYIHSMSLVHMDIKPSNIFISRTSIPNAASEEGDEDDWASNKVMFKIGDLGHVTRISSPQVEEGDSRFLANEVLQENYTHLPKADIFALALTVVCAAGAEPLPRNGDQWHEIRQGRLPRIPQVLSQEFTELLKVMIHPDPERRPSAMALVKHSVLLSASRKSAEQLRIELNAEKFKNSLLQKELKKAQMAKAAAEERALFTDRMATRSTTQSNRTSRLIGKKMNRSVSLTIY
DAX1 inh-1: DAX1 (NR0B1) inhibitors, primary screen, cell-based, HEK293, Gal4-DAX1, luciferase luminescence; Nuclear receptor subfamily 0 group B member 1 (Homo sapiens), P51843; inhibition, % at 6.75 µM; 0.99% of 340,000 active; HEK293 Gal4-DAX1 luciferase reporter;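 active means inhibition above the mean over all tested compounds plus 3 SD, cut at about 4.2% in these data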;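 further: 0% = DAX1-transfected cells with DMSO and 100% = empty-vector control cells with DMSO; inhibition shows as a rise in luminescence from relieved DAX1 repression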
DAX1 inh-2: DAX1 (NR0B1) inhibitors on StAR promoter, primary screen, cell-based, luminescence, SF-1 (NR5A1), full-length DAX-1 | HEK293T StAR-luciferase reporter, SF-1/DAX-1 repression relief | inhibition, % at 6.8 µM | 1.1% of 370,000 active;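 active means inhibition above the mean over all tested compounds plus 3 SD, cut at about 3.6% in these data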;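 further: 0% = DAX-1 cells with DMSO and 100% = cells lacking DAX-1 with DMSO; higher inhibition means more luminescence from relief of DAX-1 repression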
LXRb hcDAF ctr: LXR agonists, Gal4 luciferase reporter, confirmation, counter-screen for hcDAF-12 agonist project, cell-based, luminescence, HEK293, H. contortus campaign | shares compounds with hcDAF-12 act | HEK293 Gal4-LXR tk-luc reporter, 24 h; normalized: DMSO 0%, positive control 100% | activation, % at 6.8 µM | 3,400 tested, under 10 active | AID 743027, 2013;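 active means mean percent activation of the reporter above a cutoff set as the average over tested compounds plus their standard deviation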
hcDAF12 conf: H. contortus DAF-12 receptor agonists, confirmation, cell-based, luminescence, HEK293, lit1-tk-luc, triplicate; shares compounds with hcDAF-12 act; activation, % at 6.8 µM; HEK293 hcDAF-12 lit1-tk-luc reporter; % of Δ7-dafachronic acid response; 61% of 3,400 active;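 active means mean activation across triplicate tests above the threshold derived from the earlier primary screen, cut at about 5.5% in these data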;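 further: 0% = DMSO only wells and 100% = 3 µM Δ7-dafachronic acid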
* marks the source's active call; other numbers are inactive results; . = no result shown. This is a sample that favours compounds with a hit; in the whole collection about 4.6% have one here.

SMILES	ssDAF12 agonist	hgDAF12 agonist	hcDAF-12 act	Wee1 degr inh	DAX1 inh-1	DAX1 inh-2	LXRb hcDAF ctr	hcDAF12 conf
O=C(COC(=O)c1cccc(Cl)c1Cl)NCCN1C(=O)CSC1=O	1	1	9.0*	0	0	0	0	1
O=c1oc2ccccc2cc1-c1nc2ccccc2o1	1.0*	9	8.8*	-2	2	3	1	6.3*
O=C1CN(C(=O)N[C@@H](Cc2ccccc2)C(=O)N[C@@H](Cc2ccccc2)C(=O)O)c2ccccc2N1	-1	-2	0	.	1	1	.	.
O=c1c2ccccc2oc2cc(Br)ccc12	-1	1	2	.	1	0	.	.
COc1ccc(-c2nnc(NC(=O)c3cccs3)s2)c(OC)c1	0	1	5	5	1	0	.	.
OCC#CCSc1nnc(-c2cccc3ccccc23)o1	-1	1	-2	.	0	0	.	.
NC(=O)c1cc(N)ccc1N1CCCC1	-1	-1	-2	1	0	0	.	.
N/C(CS(=O)(=O)c1ccccn1)=N\OC(=O)c1ccccc1Cl	0	8	7.3*	4	.	1	1	4
CC(C)n1c(/C=C/c2ccccc2)nc2ccccc21	0	10	-1	3	0	2	.	.
COc1ccc(CN2CCNC(=O)C2CC(=O)N(C)CC2CCOCC2)cc1OC (centres undefined)	-1	4	2	.	0	0	.	.
CN(C)S(=O)(=O)c1ccc(C(=O)NCC(=O)Nc2ccc(F)c(F)c2)cc1	-1	-1	6.8*	.	0	0	0	1
O=C1CNC(=S)N1c1nc2ccccc2s1	0	5	6.8*	0	1	1	0	8.0*
O=C(CC1C(=O)NCCN1Cc1cccc(C(F)(F)F)c1)NCCc1cnccn1 (centres undefined)	-1	-1	-2	.	1	-1	.	.
CCOc1ccc(-c2cn(-c3ccc(OC)cc3)c(SC)n2)cc1	-1	11*	7.0*	-1	0	2	0	2
C=C1c2ccccc2NC(=O)N1c1ccc(OC)cc1	-1	10	0	-2	1	3	.	.
Cc1c(-c2nc(-c3ccc(C(F)(F)F)cc3)no2)n(C)oc1=O	0	9	9.5*	-2	.	2	1	7.9*
COc1ccccc1C(=O)N/N=C(\C)CC(=O)Nc1ccc(Cl)cn1	0	5	6.6*	1	3	2	0	3
CCn1c(CNc2ccc(C(=O)O)cc2)nc2ccccc21	0	1	9.3*	-2	0	0	0	2
O=C(CSCC(=O)N1CCCCC1)Nc1nc(-c2cccs2)cs1	0	6	9.1*	-1	1	0	0	6.0*
O=C(Nc1nc(-c2cccs2)c(-c2cccs2)s1)C1CCCC1	-1	5	8.1*	0	-1	0	0	1
CC(=O)/C(=N\Nc1ccccc1)Sc1nnc(-c2ccccc2)n1-c1ccccc1	-1	1	-1	2	0	0	.	.
CNC(=O)C[C@@H]1CC[C@@H]2[C@H](COc3ccc(NC(=O)c4cccc(F)c4)cc3C(=O)N2C)O1	-1	1	1	.	.	0	.	.
Cc1ccc(N/N=C/c2ccc3c(c2)OCCO3)cc1Cl	0	10	7.8*	1	0	1	2	8.3*
COc1ccc(-n2nc3ccc(N)cc3n2)cc1	-1	1	-1	.	-2	1	.	.
S=C(N/N=C/c1ccc(Cl)cc1)N1CCOCC1	0	13*	7.2*	3	1	2	0	1
SMILES	ssDAF12 agonist	hgDAF12 agonist	hcDAF-12 act	Wee1 degr inh	DAX1 inh-1	DAX1 inh-2	LXRb hcDAF ctr	hcDAF12 conf
O=C(CNc1ccccc1C(=O)O)c1ccccc1	1	1	7.7*	1	1	1	0	0
O=C(c1ccco1)N1CCN(C/C=C/c2ccccc2)CC1	-1	-1	0	2	0	0	.	.
O=C(CN1C(=O)CCSc2ccccc21)Nc1ccc(Cl)c(Cl)c1	-1	-2	-3	.	.	1	.	.
CCCn1c(/C=C/c2ccccc2)nc2ccccc21	0	11*	6.6*	3	1	3.6*	1	7.9*
Cc1cccc(/C(N)=N/OC(=O)c2ccc(F)cc2)c1	1	13*	7.2*	-1	3	2	1	3
Cc1cn([C@H]2C[C@H](O)[C@@H](/C=C/C(=O)NCCN3CCOCC3)O2)c(=O)[nH]c1=O	-1	-4	-1	.	.	0	.	.
Cc1ccc2nc(-c3cccc(N)c3)[nH]c2c1	0	10	5	-2	-2	4	.	.
CCN1CCN(c2ccc(S(=O)(=O)N3CCCCC3)cc2NC(=O)c2ccc(F)cc2)CC1	0	5	0	3	2	0	.	.
Fc1ccc(NC(=S)NN=Cc2ccccc2Cl)cc1	-1	10	2	.	4	0	.	.
Cc1ccc(C(=O)OCC(=O)NC2CCCCCC2)c(C)c1	-1	-4	-1	.	-1	2	.	.
O=C(c1cccs1)c1ccc(-c2cccs2)s1	2.1*	17*	14*	0	-1	3	2	14*
O=C(CSc1ccccn1)Nc1ccc2c(c1)C(=O)c1ccccc1C2=O	0	9	6.8*	2	0	-1	1	5
Cc1sc2c(c1C)CN(C(C)(C)C)CN2C(=O)c1ccccc1	1	9	6.8*	3	1	1	0	6.4*
